High-throughput results from PubChem.
This is one part of a sample in which hits are shown more often than they occur.
RE007 growth inh – less growth of the S. pombe RE007 Vpr strain; S. pombe RE007 Vpr strain, BacTiter-Glo ATP luminescence, 24 h; Potency, µM (doses to about 92.2 µM), inactives show at the top dose activity change, negative = less growth, most hits filed as inhibitors; 0.21% of 360,000 active; AID 651644; active = well fitted falling curve with a large enough effect; inconclusive = small, poorly fitted or top-dose-only effect; inactive = no such curve, though single readings can be large or run the other way; note: potency is the fitted concentration of half-maximal effect; % is set by controls: 0 for no effect and ±100 for the full control effect; nearly all actives have a fitted effect of over 50% in size
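Fission yeast RE007 carrying one integrated HIV-1 vpr copy, seeded at OD 0.01 in PMG+AL medium with 23 nL pinned compound. Grown 24 h at 30 degrees; viability read by BacTiter-Glo luminescence after 5 min.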
Tb PYK inh – blocks Trypanosoma brucei pyruvate kinase; Q57TT1; TbPYK enzyme, Kinase-Glo Plus ATP luminescence, 45 min; Potency, µM (series often up to 76.8 µM), inactives show at the top dose activity, negative = inhibition, most hits filed as inhibitors; 0.12% of 410,000 active; AID 624173; note: potency is the fitted concentration of half-maximal effect; % is set by controls: 0 for no effect and ±100 for the full control effect; nearly all actives have a fitted effect of over 50% in size
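Screened from lowest to highest concentration, compounds were pinned into TbPYK/substrate mixtures, and ADP (130 uM final) was added. Plates sat at room temperature for 45 min prior to Kinase-Glo Plus detection by luminescence.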
Cycloheximide cs – counter-screen hit for Shiga toxin inhibitors, cycloheximide; 12% of 300,000 active; max response, %; cell reporter, cycloheximide protein synthesis inhibition counterscreen; in the data active = max response mostly above about 13%, no sharp cut-off; inactive = mostly below about 14%; note: read at 38.3 µM for the half of the compounds with a filed dose; 0% is about no effect
Shiga toxin inh – Shiga toxin inhibition. Vero cells, Shiga toxin protein synthesis inhibition reporter. inhibition, % at 38.7 µM. 9.2% of 290,000 active. AID 2315; in the data active = inhibition mostly above about 28%, no sharp cut-off; inactive = mostly below about 43%; note: 0% is about no effect
FBPA Giardia inh – Giardia lamblia aldolase inhibition; A8B2U2; Potency, µM (top dose mostly 59.6 µM), for inactives: top-dose activity, negative = inhibition, hits mostly inhibitors; 0.71% of 290,000 active; purified Giardia FBPA; note: potency is the fitted concentration of half-maximal effect; % is set by controls: 0 for no effect and ±100 for the full control effect; nearly all actives have a fitted effect of over 55% in size
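40 nM FBPA preincubated 10 min at RT with compound (up to 57.5 uM final), then substrate plus GAPDH/TPI/NAD/arsenate coupling and diaphorase/resazurin added. Fluorescence read after 20 min at RT, 525/598 nm.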
LmPK inh – blocks Leishmania mexicana pyruvate kinase activity. AID 1721. 0.37% of 290,000 active. purified LmPK, Kinase-Glo ATP luminescence, 1 h. Potency, µM (doses to about 57.5 µM), inactives show at the highest dose activity change, negative = inhibition, most hits filed as inhibitors; note: potency is the fitted concentration of half-maximal effect; % is set by controls: 0 for no effect and ±100 for the full control effect
Target sequence (Q27686 whole entry, looked up): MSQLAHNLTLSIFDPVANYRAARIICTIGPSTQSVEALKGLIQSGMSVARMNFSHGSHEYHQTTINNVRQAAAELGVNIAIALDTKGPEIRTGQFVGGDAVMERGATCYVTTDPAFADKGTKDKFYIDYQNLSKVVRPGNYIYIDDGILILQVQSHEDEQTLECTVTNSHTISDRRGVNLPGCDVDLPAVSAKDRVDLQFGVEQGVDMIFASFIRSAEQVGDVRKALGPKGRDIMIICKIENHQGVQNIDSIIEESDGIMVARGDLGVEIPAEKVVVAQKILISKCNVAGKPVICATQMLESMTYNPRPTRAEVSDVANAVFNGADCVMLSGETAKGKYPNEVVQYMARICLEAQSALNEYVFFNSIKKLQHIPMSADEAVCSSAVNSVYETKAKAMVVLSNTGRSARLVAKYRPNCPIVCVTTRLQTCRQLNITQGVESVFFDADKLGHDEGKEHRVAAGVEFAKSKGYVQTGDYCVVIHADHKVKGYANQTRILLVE
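0.1 nM LmPK, 0.5 mM PEP, 0.1 mM ADP; 50 mM imidazole pH 7.2, 7 mM MgCl2, 50 mM KCl; 1 h RT. Kinase-Glo luminescence readout, normalized to no-enzyme (full inhibition) and uninhibited wells.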
Numbers without * were called inactive; ? = inconclusive; · = no result shown; + = active, no number; [ ] = another dose, or the depositor's remark. Unless noted, calls come from the whole dose curve; as a rule, active = well fitted curve in the direction sought with a large enough effect; inconclusive = small, poorly fitted or top-dose-only effect, or another doubt; inactive = no such curve, though single readings can be large; an effect the other way counts as inactive or inconclusive.

SMILES	RE007 growth inh	Tb PYK inh	Cycloheximide cs	Shiga toxin inh	FBPA Giardia inh	LmPK inh
Cc1cc2nn(-c3ccc(F)cc3)nc2cc1N	-17%	-11%	58*	·	?	-25%
COCCn1c(=O)c(-c2cn(C)c3ccccc23)nc2cnc(N3CCNCC3)nc21	·	·	·	·	-5%	·
O=[N+]([O-])c1ccc2nc(CCCc3nc4ccc([N+](=O)[O-])cc4[nH]3)[nH]c2c1	0%	-14%	15	53*	0%	-1%
CCOc1ccc(CNC(=O)c2oc3c(c2C)-c2nn(Cc4cccc(Cl)c4)cc2CC3)cc1	·	0%	·	·	·	·
O=c1c(-c2ccc(O[C@@H]3O[C@H](CO)[C@@H](O)[C@H](O)[C@H]3O)cc2)coc2cc(O)cc(O)c12	·	·	·	·	0%	·
O=C(NCc1cccs1)c1cc(-c2cccs2)on1	0%	4%	41*	87*	2%	0%
O=c1c(N2CCc3ccccc3C2)csc2ccc(F)cc12	·	17%	·	·	·	·
COCCNC(=O)C(=O)N/N=C/c1cccs1	2%	1%	7	23	3%	-2%
COc1cc(/C=N/NC(=O)c2ccc3c(c2)OCO3)ccc1O	3%	2%	63*	81*	-9%	6%
CCOC(=O)c1cccc(NC(=O)N2CCC(CN3CCCCCC3)CC2)c1	·	3%	·	·	·	·
O=C(Nc1ccc2nc(-c3cccs3)[nH]c2c1)c1cccs1	-9%	8%	2	-6	12%	0%
CCOC(=O)CNC(=O)c1ccc(SCC)cc1	43%	-18%	37*	83*	3%	-29%
CCOC(=O)c1sc(=NC(=O)c2ccc(OC(C)C)cc2)n(C)c1C	1%	-4%	-6	-8	1%	-4%
COc1ccc(CCNC(=O)c2nn(-c3ccc(C)cc3)c(=O)c3c2c2ccccc2n3C)cc1OC	·	-2%	·	·	·	·
CNc1sc(C(=O)c2ccccc2F)c(N)c1-c1nc2ccccc2s1	-16%[3.69 µM]	·	19*	64*	-9%	-4%
O=C(NC(=S)Nn1cnnc1)c1ccccc1Cl	13%	-27%	1	13	?	-1%
Cc1ccc2[nH]c(-c3ccc(F)cc3F)cc(=O)c2c1	·	·	32*	+	-5%[89.2 µM]	·
COc1cc2c(cc1NC(=O)COC(=O)[C@@H](NS(=O)(=O)c1ccccc1)C(C)C)oc1ccccc12	19%	0%	11*	56*	-8%	2%
CCOC(=O)Cc1csc(NC(=O)Nc2ccc(OC(F)(F)F)cc2)n1	-17%	3%	23*	45*	3%	0%
CCn1c(-c2c[nH]c3ccccc23)n[nH]c1=S	-26%	?	-3	-3	3%	?
CCOCCCNC(=O)c1cc2c(=O)[nH]c3ccccc3c2n1C	·	3%	·	·	·	·
Cc1nn2c(=O)cc(COC(=O)COc3ccc(F)cc3)nc2s1	·	-3%	·	·	·	·
CC(C)(C)C1CCc2c(sc(NC(=O)CCC(=O)O)c2C(=O)Nc2ccccc2C(F)(F)F)C1 (configuration not stated)	·	-7%	·	·	·	·
Cc1ccc(C(=O)NC(=S)N2CCN(c3ccccc3F)CC2)cc1	3%	-16%	20	35*	13%	2%
Cc1cc(OC(C)C(=O)N2CCC(c3nc4ccccc4o3)CC2)ccc1Cl (configuration not stated)	·	-1%	·	·	·	·
SMILES	RE007 growth inh	Tb PYK inh	Cycloheximide cs	Shiga toxin inh	FBPA Giardia inh	LmPK inh
N#Cc1ccc(NC(=O)COC(=O)CCNS(=O)(=O)c2ccccc2)cc1	-1%	31%	45*	12	-2%	-3%
N#Cc1ccsc1NC(=O)COC(=O)c1ccc(Br)o1	-10%	-2%	·	·	·	·
O=C(CC1CCCC1)Nc1ccc2c(c1)CCC2	14%	3%	29*	51*	0%	0%
CCOc1ccc(/C=C/c2[nH]c(=O)[nH]c(=O)c2[N+](=O)[O-])cc1	-4%	-1%	-3	·	2%	0%
COC(=O)c1c(NC(=O)C2C3CCC(O3)C2C(=O)O)sc2c1CCCCCC2 (configuration not stated)	2%	-6%	0	12	25%	0%
O=C1CS/C(=N\N=C\c2ccco2)N1c1ccccc1	-15%	0%	15*	45	-5%	14%
Clc1cccc(Nc2ncnc3c2nc2n3CCCCC2)c1	·	6%	·	·	·	·
Cc1ccccc1C1=NC(C(F)(F)F)(C(F)(F)F)c2c(n(C)c(=O)n(C)c2=O)N1	·	-9%	61*	109*	3%	1%
COc1cccc(C(=O)Nc2ccc(NC(=O)C3CCCCC3C(=O)O)cc2)c1 (configuration not stated)	10%	3%	39*	21	·	-6%
O=C(Oc1cccc2cccnc12)c1cccs1	5µM*	6%	21*	41	?	10%
ClCc1csc(-c2ccccc2Cl)n1	3%	1%	13	5	-5%	3%
Cc1c(C(=O)NCc2ccc(F)cc2)oc2ccc(S(=O)(=O)N3CCCCC3)cc12	·	0%	·	·	·	·
C=CCn1c(SCC(=O)Nc2ccc(C(=O)O)cc2)nnc1-c1cccnc1	14%	-3%	2	5	3%	4%
